The OligoGym collection

biological target: PCDH11X; assay: pooled miR-30 sensor sort-seq; sequence = guide strand; settings: shRNA
Also: reference of the scale not given here.

| Sequence | sensor-assay potency score (higher = more potent) |
| --- | --- |
| TTAAGCAGCAAGTTCTTAGGGG | 0.683 |
| TTGATCTTAGCATTAGGCCCAC | -0.682 |
| TTTACTTTCATCACGTAGGTAT | 0.803 |
| TTTTCTGGCATTTCTTCTCGGA | -0.435 |
| AATAGTGACAAAATTAAGCAGC | -0.804 |
| TTCAGTGCTTTTGCGCACCAGT | -0.711 |
| TGTATCAGTAACACTCACTTGC | 0.683 |
| TAACTACTTTGATTGAACGTAT | -0.315 |
| TTGAACTGCATAGCAGTTGTCA | -0.535 |
| ATCAGTAACACTCACTTGCAAA | -1.63 |
| TTGTAGGACTACATACATCATA | -0.797 |

biological target: PCDHA4; assay: as above; settings: shRNA

| Sequence | sensor-assay potency score (higher = more potent) |
| --- | --- |
| TTGGATTTCACATTTGGCGAAA | -0.705 |
| TTCTACTTCCACAATAACTCTA | 0.0225 |
| TTTGTCGGACACGCTGATCAGG | -0.74 |
| TCTACTTCCACAATAACTCTAC | 0.0889 |
| TATCGTTGTTGTCTTCTACTTC | 0.366 |
| TTCAAAGTCAATATATCCCTTT | 0.476 |
| TCTCTGTCTAAAGATTTCCGTA | -0.816 |
| TTAAGTTTAATTACCAATGTTC | -0.347 |
